Reference: ChEMBL document CHEMBL4888484, “Replenishing the malaria drug discovery pipeline: Screening and hit evaluation of the MMV Hit Generation Library 1 (HGL1) against asexual blood stage Plasmodium falciparum ,using a nano luciferase reporter read-out” (2022)
Among all 150,000 compounds or so, about 540 (0.36%) showed an effect of 50% or more. Shown is part of a subset that was picked to be rich in strong results.

Each compound was assayed on Plasmodium falciparum (assay: Primary screen in NF54 nanoGlo assay, in single point, at 2uM, 72h; a lower Z score goes with more inhibition). Conditions: timepoint 72 hour.
Type: functional, Erythrocyte

Structure (SMILES) | % Inhibition [%] | Z score
O=C1c2cc(Nc3ccccc3)c3c4c(cc(Nc5ccccc5)c(c24)C(=O)N1c1ccccc1)C(=O)N(c1ccccc1)C3=O | 3 | -0.42
Cc1cccc(-c2noc(N3CCOCC3)c2CN(C(=O)CC(C)C)C2CC2)c1 | -12 | 1.29
Cc1oc(-c2cccc(F)c2)[n+]([O-])c1C | 5 | -0.64
CC1(C)[C@H]2CC=C(CCNc3nc(-c4ccncc4)nc4c3CNC4)[C@@H]1C2 | 0 | -0.03
Cc1ccc(C(F)(F)C(=O)NCCC(=O)NS(C)(=O)=O)cc1 | 57 | -7.27
Cc1noc(C)c1S(=O)(=O)Nc1ccc2c(c1)OC1(CCCC1)O2 | 5 | -0.73
COc1cccc(CN2CC[C@H]3C(=O)NCCCCCCN(Cc4ccncc4)[C@@H]3C2)n1 | -5 | 0.65
COc1nc(NCC[C@H]2CCCCN2C)ncc1F | 3 | -0.58
CO[C@H]1COCC[C@@H]1NC(=O)c1ccc(C#CC(C)(C)O)o1 | 1 | -0.19
COC1CCCC1NC(=O)Nc1ncc(Br)cc1C (centres undefined) | 74 | -9.34
Cc1c2c(=O)n(-c3nc4ccccc4s3)n(Cc3ccc(F)cc3)c2cc(=O)n1CCCN1CCOCC1 | 32 | -3.58
Cc1ccsc1CNc1ccccc1C(=O)NCc1ncc[nH]1 | 2 | -0.38
CC1CN(C(CNCc2cnn(C)c2)c2cccs2)CCO1 (centres undefined) | -9 | 0.92
O=C(Nc1cnc2ccccc2c1)c1ccccc1C(=O)c1ccc(F)cc1 | 93 | -10.24
COc1ccc(C(CO)CNC2[C@@H]3CCC[C@@H]3C2(C)C)cc1 (some centres undefined) | 0 | -0.02
CC(=O)c1ccc(NC(=O)c2cc3n(n2)CCCO3)cc1 | -7 | 1.13
COc1cccc(N2CCC(N3CCC4(CC3)CNC(=O)O4)CC2)c1 | -2 | 0.35
O=C1c2ccccc2C(c2ccc(NC(=O)c3cccc4ccccc34)cc2)(c2ccc(NC(=O)c3cccc4ccccc34)cc2)c2ccccc21 | 95 | -13.49
COc1ccc(Cl)cc1C(=O)Nc1cc(C2CC2)nn1-c1nc(C)cc(=O)[nH]1 | 63 | -6.61
CN(C)C(=NCCC1CCCC1)N(C)C | -7 | 0.94
CCc1nc2ccccc2c(C(=O)N2CCN(c3cc(OC)ncn3)CC2)c1C | -13 | 1.69

Structure (SMILES) | % Inhibition [%] | Z score
Cc1ccc(S(=O)(=O)Nc2c(S(=O)(=O)c3ccc(C)cc3)c3nc4ccccc4nc3n2C[C@H]2CCCO2)cc1 | 48 | -4.28
Cc1cc(N(C)C(=O)c2nccn3ccnc23)ccc1Br | 26 | -3.49
CN1C(=O)[C@@H]2CC[C@H]1CN(C1CCN(c3ncc4ccc(F)cc4n3)CC1)C2 | 3 | -0.38
O=C(N[C@@H]1C[C@H]1C1CCCCC1)N1CCC(N2CCCCC2)C1 (some centres undefined) | -9 | 1.45
CCC[C@H]1CN(C(=O)c2cccc3cn[nH]c23)CCN1CCOC | 4 | -0.6
O=C(c1cccc(-n2cnnn2)c1)N1CCn2c1nc1ccccc12 | 2 | -0.23
Cc1nnc([C@@]23COC[C@@H]2CN(C(=O)c2cccc4[nH]ccc24)C3)o1 | -10 | 1.33
C[C@@H](CNc1nc(-c2ccccc2)nc2ccccc12)N1CCOCC1 | -9 | 1.51
Cc1cc(C)c(-c2ccc(C(=O)N(C)CCn3ccnc3C)cc2)cc1C | -5 | 0.69
C[C@H](NC(=O)C1=NN(C)C(=O)CC1)c1ccc2c(c1)OCCO2 | -13 | 1.49
CCO[C@H]1CN(C)C[C@@H]1Nc1cc(C)nc(Nc2cccc(O)c2)n1 | -6 | 1.08
O=C(Cn1nnc2ccccc21)N(Cc1cccnc1)C1(C(=O)Nc2ccc(N3CCOCC3)cc2)CCCCC1 | 2 | -0.25
CC(C)(C)[C@H]1CCc2c(sc(NC(=O)C3(F)C(F)(F)C(F)(F)C(F)(F)C(F)(F)C3(F)F)c2C#N)C1 | 77 | -6.03
CCc1ccc(NC(=O)[C@H](C)N2CCC(NS(=O)(=O)c3cccs3)CC2)cc1 | 76 | -7.11
COc1ccc(-c2cc(OC(F)(F)F)ccc2O)nn1 | -8 | 1.53
Cc1ccc(OS(=O)(=O)c2ccc3c(c2)NC(=O)CO3)c(Br)c1 | -5 | 0.38
CN(C)c1ccc(NC(=O)C2(N(Cc3ccccc3)C(=O)Cn3nnc4ccccc43)CCCC2)cc1 | 5 | -0.62
C[C@H]1[C@@H]2[C@@H](O)C([C@H](C)C(=O)NC3CCCCC3)CC[C@@]2(C)CC[C@@H]1NC(=O)CC(C)(C)C (some centres undefined) | 69 | -5.14
C[C@H](NC(=O)CNC(C)(C)C)c1ccc(F)cc1F | -4 | 0.48
Cc1ccc(C(=O)Nc2cccc(N3CCCCCC3)c2)c(=O)[nH]1 | -12 | 1.57
C[C@H](NCC1(c2c(F)cccc2F)CC1)c1cnn(C)c1 | -3 | 0.45

Structure (SMILES) | % Inhibition [%] | Z score
Cn1c(-c2ccccc2)cn2cc(-c3ccc(F)cc3)nc12 | 38 | -0.19
O=S(=O)(c1ccc(F)c(Cl)c1)N1CC[C@H](Oc2ccncc2Cl)C1 | 72 | -13.57
CO[C@@]12CC[C@@H](OCC3CC3)C[C@@H]1N(C(=O)c1csc(C(C)C)n1)CC2 | -2 | 0.34
Cc1ccc(-n2nc(C)cc2NS(=O)(=O)c2c(C)nn(C(C)C)c2C)nn1 | -9 | 1.42
NC(=O)[C@@H]1CCCN1C(=O)c1ccnc(OC2CCCCC2)c1 | 53 | 0.89
CC(C)CCn1nnnc1[C@]1(N(C)C)CCCN(C(=O)c2cccn2C)C1 | 92 | 1.07
CCCc1nc(NC[C@H]2CC[C@H](CO)CC2)no1 | -12 | 1.18
CC(=O)Nc1ccc(-c2cn3c4ccccc4ccc3[n+]2C)cc1 | 87 | -10.86
CC(C)(C)OC(=O)CCc1cccnc1C(=O)O | -18 | 1.85
Cc1c([C@@H](NCC(=O)N2CCC(C(N)=O)CC2)C(C)C)oc2ccccc12 | -13 | 1.5
Cc1csc(Oc2ccc(N)cc2F)n1 | -12 | 1.47
CCN(CC)c1nc2cc(C(=O)NCc3ccc(C)cc3)ccc2c(=O)n1Cc1ccccc1 | 5 | -0.78
Cc1nc(N2CCCC2C(=O)N2CCC(C(O)Cc3ccccc3)CC2)nc2ccccc12 (centres undefined) | -15 | 1.71
CCc1ccccc1C(=O)OCc1nccn1C | -3 | 0.26
Cc1ccccc1S(=O)(=O)N1CCN(c2c(C)n(-c3ccccc3)c(=O)n(C)c2=O)CC1 | 36 | -0.1
Cc1nn(C)c2nc(OCC(=O)NC(C)(C)C)cc(C(F)(F)F)c12 | -8 | 0.92
Cc1c(-c2n[nH]c3c2CN(C(=O)c2csnn2)CC3)cccc1C(F)(F)F | -12 | 1.03
NC(=O)c1n[nH]c2ccc(NC(=O)c3nn(-c4ccccc4)c(=O)c4ccccc34)cc12 | -3 | 0.31
CN(Cc1cccc(N(C)C)c1)Cc1csc(-c2ccoc2)n1 | -5 | 0.54
CC[C@H](C)NC(=O)c1sc2nc(C)c(C(=O)Nc3ccc(C)cc3C)c(-c3cccs3)c2c1N | 17 | -2.61
Cc1cc(C)nc(NC[C@H](O)COc2ccc(F)cc2)n1 | 5 | -0.6

Structure (SMILES) | % Inhibition [%] | Z score
c1cc(N2CC[C@]3(CCOC3)C2)c2sccc2n1 | -10 | 1.52
CCC1=C(c2ccc(C)cc2)S(=O)(=O)N=C1N1CCC(C(=O)NC2CCC(C)CC2)CC1 (centres undefined) | -12 | 1.49
N#Cc1cc(OCC(F)F)nc2ccccc12 | -5 | 0.76
Cc1ccc(-n2nnnc2C2(NC(C)C)CCCC2)cc1 | -3 | 0.43
CCn1cc(CN2CCN3C(=O)N(c4ccccc4)C(=O)[C@@H]3C2)cn1 | -2 | 0.24
Cn1cccc(C(=O)N2CCC(c3nnc(C(F)(F)F)o3)CC2)c1=O | -12 | 1.33
CC(C)c1cc(=O)[nH]c(-n2nc(C3CC3)cc2NC(=O)c2ccc(F)c(F)c2)n1 | 5 | -0.72
COc1ccc2c(O)cc(-c3ccccc3)nc2c1 | 37 | -0.12
O=C(Nc1cccnc1)c1ccc(-c2ccc(Cl)c(Cl)c2)o1 | 64 | -16.5
O=C(NCCOc1ccccc1)NCCOc1ccccc1 | 1 | -0.22
CC(C)c1nc(C(=O)N[C@@H](C)C(N)=O)cs1 | -9 | 1.83
CN1CCO[C@@H](CNc2ncnc3c2cnn3-c2ccccc2F)C1 | -1 | 0.08
Cc1ccn2c(C(=O)NCc3cc(F)ccc3C)nnc2n1 | -17 | 3.23
CCN(CC)Cc1cnc2c(C(=O)N(C)C3Cc4ccccc4C3)cnn2c1 | -6 | 0.83
O=C(NCC1(c2ccccc2Cl)CCOCC1)N1CCOCC1 | -4 | 0.54
Cc1nnc(COc2cccc3c2OCCO3)s1 | -12 | 2.16
Cn1ccnc1CN1C[C@@H](F)C[C@H]1CNc1ncnc2c1CCCCC2 | -4 | 0.8
Cc1cccc2c1OCC[C@H]2NC(=O)Cn1cnc2c1CCNC21CCOCC1 | -5 | 0.76
C[C@@H](C(=O)OCc1cccc2cccnc12)N1CCOCC1 | -4 | 0.63
